Data: PubChem BioAssay (NCI)
“And” between values parts separate entries of the source, which are not always exact repeats. Equal values may be shown once. Compounds without any hit were thinned out: in the full panel of roughly 83,000, 20% have a hit.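 Compound tested at a single concentration for 48 hours in 96-well plates; a percent growth value below 10 was scored as active.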 The source made the active and inactive calls.

Assays:
Assay in all cases: NCI-60 one-dose screen, 48 h (100 = growth as untreated, 0 = no growth, -100 = all killed)
Conditions in all cases: 10 µM unless noted
T-47D breast = test system: T-47D breast
BT-549 breast = test system: BT-549 breast
MDA-MB-435 melanoma = test system: MDA-MB-435 melanoma
SW-620 colon = test system: SW-620 colon
MCF7 breast = test system: MCF7 breast
HCT-116 colon = test system: HCT-116 colon
HCC-2998 colon = test system: HCC-2998 colon
KM12 colon = test system: KM12 colon

Row | Structure (SMILES) | growth (T-47D breast) | growth (BT-549 breast) | growth (MDA-MB-435 melanoma) | growth (SW-620 colon) | growth (MCF7 breast) | growth (HCT-116 colon) | growth (HCC-2998 colon) | growth (KM12 colon)
1 | C(=N\Nc1nc(N/N=C/c2ccc3c(c2)OCO3)nc(N2CCCCC2)n1)/c1ccc2c(c1)OCO2 | 87.2% (inactive) | 122% (inactive) | 98.5% (inactive) | 82.4% (inactive) | 54.8% (inactive) | 47.9% (inactive) | 83.8% (inactive) | 
2 | CNC(=O)Nc1ccc(Nc2cc(-c3ccc(-n4cccn4)cc3)[nH]n2)c(C)c1 | 104% (inactive) | 111% (inactive) | 105% (inactive) | 126% (inactive) | 81.2% (inactive) | 107% (inactive) | 123% (inactive) | 
3 | O=C(CSc1nc2ccccc2c(=O)n1-c1ccccc1)Nc1ccc(S(=O)(=O)Nc2nccs2)cc1 | 69.3% (inactive) | 45.2% (inactive) | 84.1% (inactive) | 67.9% (inactive) | 57.6% (inactive) | 37.7% (inactive) | 118% (inactive) | 
4 | C#CCn1cc(/C=N/Nc2nc(-c3ccc(Br)cc3)cs2)c2ccccc21 | 76.4% (inactive) | 111% (inactive) | 106% (inactive) | 98.7% (inactive) | 64.1% (inactive) | 85.4% (inactive) | 116% (inactive) | 
5 | N#Cc1cnc2ccc(-c3cnc4n[nH]nc4c3)cc2c1N1CCc2cc(F)c(Cl)cc21 | 1.2% (active) | 3.78% (active) | 19.5% (inactive) | 26.8% (inactive) | 8.34% (active) | 23.7% (inactive) | 22.5% (inactive) | 
6 | COc1cc(-c2nc(-c3ccccc3)[nH]c2-c2ccnc(NCCCNS(=O)(=O)c3ccc(C(F)(F)F)cc3)n2)ccc1Cl | 44.2% (inactive) and 21.1% (inactive) | 44.7% (inactive) and 67.2% (inactive) | 29.4% (inactive) and 27.5% (inactive) | 46.8% (inactive) and 55.9% (inactive) | 9.62% (active) and 18.3% (inactive) | 16.3% (inactive) and 17.4% (inactive) | 48.5% (inactive) and 51% (inactive) | 
7 | CN1CCN(Cc2ccc(NC(=O)c3cncc(C#Cc4cnc5ccc(OCCCS(C)(=O)=O)nn45)c3)cc2C(F)(F)F)CC1 | 16.2% (inactive) | -21.5% (active) | -22.7% (active) | 1.18% (active) | -12.8% (active) | 1.88% (active) | -22% (active) | 
8 | O=C1Nc2ccccc2/C1=C/c1ccc(OCC(=O)c2ccccc2)cc1 | 97.6% (inactive) | 118% (inactive) | 102% (inactive) | 102% (inactive) | 88.7% (inactive) | 94.4% (inactive) | 105% (inactive) | 
9 | Cc1ccc(NC(=O)Nc2nc3ccc([N+](=O)[O-])cc3s2)cc1 | -22.3% (active) | -9.82% (active) | -7.46% (active) | 8.56% (active) | 2.35% (active) | 1.1% (active) | 6.19% (active) | 
10 | O=C(/C=C/c1cccc(Br)c1)c1cccc(OCCCCOc2cccc(C(=O)/C=C/c3cccc(Br)c3)c2)c1 | 104% (inactive) | 117% (inactive) | 105% (inactive) | 98.3% (inactive) | 89.5% (inactive) | 87% (inactive) | 118% (inactive) | 98.7% (inactive)
11 | Cc1c(C(=O)/C=C/c2ccc(Cl)cc2)nnn1-c1ccc2oc(=O)ccc2c1 | 85.5% (inactive) | 109% (inactive) | 99.7% (inactive) | 97.7% (inactive) | 42.2% (inactive) | 88.5% (inactive) | 104% (inactive) | 
12 | O=C(CCCCCCNC(=O)c1csc(Br)n1)NO | 6.1% (active) | 88.4% (inactive) | 12% (inactive) | 7.18% (active) | 26.7% (inactive) | 3.29% (active) | 63% (inactive) | 
13 | Cn1cc(-c2cc3ncnc(Nc4ccc(CC(=O)Nc5nc(C(C)(C)C)cs5)cc4)c3s2)cn1 | 3.67% (active) | 61.3% (inactive) | 54.6% (inactive) | 53.8% (inactive) | 41.8% (inactive) | 39% (inactive) | 74.6% (inactive) | 
14 | COC(=O)c1ccc(NC2=C(Cl)C(=O)C(C)=C(C)C2=O)cc1 | -25.9% (active) | 77.5% (inactive) | 7.22% (active) | 35.5% (inactive) | 35.9% (inactive) | 32.4% (inactive) | 71.1% (inactive) | 
15 | C#CCOc1ccc(-c2csc(NC(=O)C=C)n2)cc1NS(=O)(=O)c1cccc2c(N(C)C)cccc12 | 60.7% (inactive) | 58.6% (inactive) | 14.7% (inactive) | 10.3% (inactive) | 4.46% (active) | -72.2% (active) | 78.4% (inactive) | 
